Test results: PubChem BioAssay (NCATS)
“And” between values parts separate entries of the source, which are not always exact repeats. Identical values can stand only once. Records with an inconclusive call do not appear. The source made the active and inactive calls. The call rests on the fitted dose curve; in most records, active means well fitted curve in the direction sought with a large enough effect; inconclusive means small, poorly fitted or top-dose-only effect, or another doubt; inactive means no such curve, though single readings can be large; an effect the other way counts as inactive or inconclusive.

Legend:
[1] = qHTS of pediatric cancer cell lines to identify multiple opportunities for drug repurposing: Primary screen for BT-12 cells (AID 1347101); details: BT-12 viability, CellTiter-Glo luminescence, 48 h; series mostly up to 57.3 µM; further: nearly all actives have a fitted effect of over 25% in size; further: potency means the concentration at half of the fitted maximal effect
Outline: (§1)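 Cells (500-1,000/well) rested 5 h, then received compounds for 48 h; metabolically active cells were measured by CellTiter-Glo luminescence. Final concentrations spanned up to 46 µM (MIPE, 11-point) or 0.59 nM-46 µM (NPC, 8-point) in primary screens, 11-point in follow-ups.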

[2] = qHTS of pediatric cancer cell lines to identify multiple opportunities for drug repurposing: Primary screen for Rh18 cells (AID 1347102); details: Rh18 rhabdomyosarcoma viability, CellTiter-Glo luminescence, 48 h; series mostly up to 46 µM; further: nearly all actives have a fitted effect of over 65% in size; further: potency means the concentration at half of the fitted maximal effect
Outline: (§2)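 Cells (500-1,000/well) in growth media were settled 5 h at 37 degrees C, then given compounds for 48 h. Viability was read as CellTiter-Glo luminescence. Primary runs used MIPE at 11 points (0.78 nM-46 µM) and NPC at 8 points (0.59 nM-46 µM); follow-ups used 11 points.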

[3] = qHTS of pediatric cancer cell lines to identify multiple opportunities for drug repurposing: Primary screen for OHS-50 cells (AID 1347103); details: OHS-50 osteosarcoma viability, CellTiter-Glo luminescence, 48 h; series mostly up to 57.3 µM; further: nearly all actives have a fitted effect of over 40% in size; further: potency means the concentration at half of the fitted maximal effect
Outline: as §1

[4] = qHTS of pediatric cancer cell lines to identify multiple opportunities for drug repurposing: Primary screen for MG 63 (6-TG R) cells (AID 1347105); details: MG 63 (6-TG R) viability, CellTiter-Glo, 48 h; series mostly up to 46 µM; further: nearly all actives have a fitted effect of over 50% in size; further: potency means the concentration at half of the fitted maximal effect
Outline: (§3)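 500-1,000 cells/well; 5 h pre-incubation 37 °C/5% CO2; compound pinned; 48 h; CellTiter-Glo, 15 min RT; luminescence. MIPE 11-pt from 0.78 nM, NPC 8-pt from 0.59 nM final. Bortezomib 2.3 µM final as positive control.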

[5] = qHTS of pediatric cancer cell lines to identify multiple opportunities for drug repurposing: Primary screen for control Hh wild type fibroblast cells (AID 1347106); details: Hh wild-type fibroblast viability, CellTiter-Glo luminescence, 48 h; series mostly up to 46 µM; further: nearly all actives have a fitted effect of over 55% in size; further: potency means the concentration at half of the fitted maximal effect
Outline: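 Viability after 48 h compound treatment at 37C, 500-1,000 cells/well, read as ATP luminescence with CellTiter-Glo. Primary screens used 11-point (MIPE, 0.78 nM-46 µM) or 8-point (NPC, 0.59 nM-46 µM) final concentrations; follow-up screens used 11-point dilutions.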

[6] = qHTS of pediatric cancer cell lines to identify multiple opportunities for drug repurposing: Primary screen for Rh30 cells (AID 1347107); details: Rh30 rhabdomyosarcoma viability, CellTiter-Glo luminescence, 48 h; series mostly up to 46 µM; further: nearly all actives have a fitted effect of over 75% in size
Outline: as §2

[7] = qHTS of pediatric cancer cell lines to identify multiple opportunities for drug repurposing: Confirmatory screen for NB1643 cells (AID 1347109); details: NB1643 neuroblastoma cell viability; series mostly up to 45.9 µM; further: nearly all actives have a fitted effect of over 45% in size; further: potency means the concentration at half of the fitted maximal effect
Outline: as §2

[8] = qHTS of pediatric cancer cell lines to identify multiple opportunities for drug repurposing: Confirmatory screen for A673 cells (AID 1347110); details: A673 Ewing sarcoma cell viability; series mostly up to 45.9 µM;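 further: cells exposed to compound for 48 h before the viability read; nearly all actives have a fitted effect of over 65% in size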; further: potency means the concentration at half of the fitted maximal effect
Outline: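 Viability was read as ATP luminescence (CellTiter-Glo) after 48 h of compound exposure at 37 C in A673 cells seeded at 500-1,000/well. Titrations reached 46 uM final, with 11 points in the confirmatory screen. Concentration-response curves were fitted directly.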

[9] = qHTS of pediatric cancer cell lines to identify multiple opportunities for drug repurposing: Confirmatory screen for BT-12 cells (AID 1347112); details: BT-12 rhabdoid tumor cells, viability; series mostly up to 45.9 µM; further: nearly all actives have a fitted effect of over 55% in size; further: potency means the concentration at half of the fitted maximal effect
Outline: as §2

[10] = qHTS of pediatric cancer cell lines to identify multiple opportunities for drug repurposing: Confirmatory screen for LAN-5 cells (AID 1347113); details: LAN-5 neuroblastoma cell viability; series mostly up to 45.9 µM; further: nearly all actives have a fitted effect of over 65% in size; further: potency means the concentration at half of the fitted maximal effect
Outline: as §2

[11] = qHTS of pediatric cancer cell lines to identify multiple opportunities for drug repurposing: Confirmatory screen for NB-EBc1 cells (AID 1347115); details: NB-EBc1 neuroblastoma cells, viability (cytotoxicity); series mostly up to 45.9 µM;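 further: cells exposed to compound for 48 h before the viability read; nearly all actives have a fitted effect of over 45% in size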; further: potency means the concentration at half of the fitted maximal effect
Outline: as §2

[12] = qHTS of pediatric cancer cell lines to identify multiple opportunities for drug repurposing: Confirmatory screen for SJ-GBM2 cells (AID 1347116); details: SJ-GBM2 glioblastoma cells, viability; series mostly up to 45.9 µM; further: nearly all actives have a fitted effect of over 60% in size; further: potency means the concentration at half of the fitted maximal effect
Outline: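 Viability measured as metabolically active cells via CellTiter-Glo luminescence following 48 hours of compound exposure, 11-point dilutions in confirmatory testing. 500-1,000 cells/well plated 5 hours before dosing; controls were DMSO and 2.3 µM bortezomib.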

[13] = qHTS of pediatric cancer cell lines to identify multiple opportunities for drug repurposing: Confirmatory screen for MG 63 (6-TG R) cells (AID 1347119); details: MG-63 (6-TG resistant) osteosarcoma viability; series mostly up to 45.9 µM; further: nearly all actives have a fitted effect of over 55% in size; further: potency means the concentration at half of the fitted maximal effect
Outline: as §2

[14] = qHTS of pediatric cancer cell lines to identify multiple opportunities for drug repurposing: Confirmatory screen for control Hh wild type fibroblast cells (AID 1347121); details: viability qHTS; series mostly up to 45.9 µM; further: nearly all actives have a fitted effect of over 70% in size
Outline: as §2

[15] = qHTS of pediatric cancer cell lines to identify multiple opportunities for drug repurposing: Confirmatory screen for U-2 OS cells (AID 1347122); details: U-2 OS osteosarcoma cell viability; series mostly up to 45.9 µM; further: nearly all actives have a fitted effect of over 65% in size; further: potency means the concentration at half of the fitted maximal effect
Outline: as §2

[16] = qHTS of pediatric cancer cell lines to identify multiple opportunities for drug repurposing: Confirmatory screen for RD cells (AID 1347124); details: RD rhabdomyosarcoma cell viability; series mostly up to 45.9 µM; further: potency means the concentration at half of the fitted maximal effect
Outline: as §2

[17] = qHTS of pediatric cancer cell lines to identify multiple opportunities for drug repurposing: Confirmatory screen for Rh18 cells (AID 1347125); details: Rh18 rhabdomyosarcoma cells, viability; series mostly up to 45.9 µM; further: nearly all actives have a fitted effect of over 55% in size; further: potency means the concentration at half of the fitted maximal effect
Outline: as §2

[18] = qHTS of pediatric cancer cell lines to identify multiple opportunities for drug repurposing: Primary screen for RD cells (AID 1347104); details: RD rhabdomyosarcoma viability, CellTiter-Glo luminescence, 48 h; series mostly up to 46 µM; further: nearly all actives have a fitted effect of over 55% in size; further: potency means the concentration at half of the fitted maximal effect
Outline: as §3

[19] = qHTS of pediatric cancer cell lines to identify multiple opportunities for drug repurposing: Primary screen for Rh41 cells (AID 1347108); details: Rh41 rhabdomyosarcoma viability, CellTiter-Glo luminescence, 48 h; series mostly up to 46 µM;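 further: luminescence drop marks cytotoxic hits; nearly all actives have a fitted effect of over 70% in size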
Outline: as §3

[20] = qHTS of pediatric cancer cell lines to identify multiple opportunities for drug repurposing: Confirmatory screen for BT-37 cells (AID 1347117); details: BT-37 pediatric cancer cells, viability; series mostly up to 45.9 µM; further: nearly all actives have a fitted effect of over 55% in size; further: potency means the concentration at half of the fitted maximal effect
Outline: as §2

Measured: Potency

Nc1ncn([C@H]2C[C@H](O)[C@@H](CO)O2)c(=O)n1
not listed: [18] | [19] | [20]
inactive: all other assays above

Nc1nc(OCc2ccccc2)c2[nH]cnc2n1
not listed: [3] | [9] | [10] | [13] | [19] | [20]
inactive: all other assays above

COCCCN1CCC(NC(=O)c2cc(Cl)c(N)c3c2OCC3)CC1
inactive: [1] | [2] | [18] | [4] | [5] | [6] | [19]

CCCCc1ccc2nc(NC(=O)OC)[nH]c2c1
active: [1] 27.3 nM and 61.7 nM | [3] 15.3 nM and 61.7 nM | [7] 657 nM | [8] 329 nM | [10] 8.27 µM | [11] 1.47 µM | [12] 3.29 µM | [20] 0.414 µM | [13] 0.185 µM | [15] 0.329 µM | [16] 0.369 µM | [17] 8.27 µM
inactive: [2] | [6]

O=P(O)(O)C(O)(Cn1ccnc1)P(=O)(O)O
inactive: [1] | [2] | [3] | [18] | [5] | [6] | [19]

Cc1cc2cc3c(C)cc(=O)oc3c(C)c2o1
inactive: [1] | [2] | [3] | [4] | [5] | [6]

O=c1oc2cc(O)ccc2s1
inactive: [1] | [2] | [3] | [4] | [5] | [6] | [19]

COC(=O)C1=C(C)NC(C)=C(C(=O)OC(C)C)C1c1cccc2nonc12 (configuration not stated)
inactive: [1] | [2] | [3] | [18] | [5] | [6] | [19]

Cc1c(OCC(F)(F)F)ccnc1CS(=O)c1nc2ccccc2[nH]1 (configuration not stated)
inactive: [1] | [2] | [18] | [4] | [5] | [6] | [19]

CCCOc1ccc2nc(NC(=O)OC)[nH]c2c1
inactive: [2] | [5] | [6] | [14] | [17]
active: [1] 123 nM and 30.6 nM | [3] 61.7 nM and 13.7 nM | [8] 1170 nM | [9] 4.14 µM | [12] 1.47 µM | [20] 1.31 µM | [13] 1.17 µM | [15] 2.08 µM | [16] 1.65 µM

CC1(C)CCC(C)(C)c2cc(NC(=O)c3ccc(C(=O)O)cc3)ccc21
inactive: [1] | [2] | [18] | [4] | [5] | [6]

Cn1c(NCCN(CCO)CCCc2ccc([N+](=O)[O-])cc2)cc(=O)n(C)c1=O
inactive: [1] | [2] | [4] | [5] | [6]

Cc1ccc(S(=O)(=O)NC(=O)NN2CC3CCCC3C2)cc1 (configuration not stated)
inactive: [1] | [2] | [4] | [5] | [6] | [19]

Cc1cc2c(s1)Nc1ccccc1N=C2N1CCN(C)CC1
inactive: [1] | [2] | [3] | [18] | [5] | [6] | [19]

CCC1=C(C)CN(C(=O)NCCc2ccc(S(=O)(=O)NC(=O)NC3CCC(C)CC3)cc2)C1=O (configuration not stated)
inactive: [1] | [2] | [3] | [18] | [5] | [6] | [19]

CC(C)(S)[C@@H](N)C(=O)O
inactive: [1] | [2] | [3] | [18] | [5] | [6] | [19]

Cc1ccc(C(=O)c2cc(O)c(O)c([N+](=O)[O-])c2)cc1
inactive: [1] | [2] | [18] | [4] | [5] | [6] | [19]

O=c1c(O)c(-c2cc(O)c(O)c(O)c2)oc2cc(O)cc(O)c12
inactive: [1] | [2] | [18] | [5] | [6]

CC[C@]1(O)C[C@H]2CN(CCc3c([nH]c4ccccc34)[C@@](C(=O)OC)(c3cc4c(cc3OC)N(C=O)[C@H]3[C@@](O)(C(=O)OC)[C@H](OC(C)=O)[C@]5(CC)C=CCN6CC[C@]43[C@@H]65)C2)C1
active: [1] 15.3 nM and 19.5 nM | [3] 12.2 nM and 12.3 nM | [4] 33.5 nM | [7] 10.4 nM and 1.04 µM | [8] 14.7 nM and 18.5 nM | [9] 36.9 nM and 208 nM | [10] 58.5 nM and 827 nM | [11] 827 nM and 4.14 µM | [12] 0.185 µM | [20] 14.7 nM and 131 nM | [13] 46.5 nM and 329 nM | [15] 414 nM and 585 nM | [16] 52.2 nM and 147 nM
inactive: [2] | [5] | [6] | [19] | [14] | [17]

Cc1cccc(-c2[nH]ncc2-c2ccc3ncccc3n2)n1
inactive: [1] | [2] | [18] | [4] | [5] | [6]

Cc1cc(C2CCCCC2)n(O)c(=O)c1
inactive: [12]
active: [1] 6.92 µM and 17.2 µM | [3] 3.09 µM and 4.32 µM | [18] 7.5 µM and 18.7 µM | [4] 13.3 µM and 23.5 µM | [7] 14700 nM | [8] 11700 nM | [10] 5.85 µM | [11] 16.5 µM | [20] 2.33 µM | [13] 20.8 µM

COc1cc(Nc2c(C#N)cnc3cc(OCCCN4CCN(C)CC4)c(OC)cc23)c(Cl)cc1Cl
active: [1] 27.6 µM | [3] 19.5 µM and 2.17 µM | [18] 15 µM and 14.8 µM
inactive: [5]

O=C(NOCC1CC1)c1ccc(F)c(F)c1Nc1ccc(I)cc1Cl
active: [1] 27.6 µM and 24.3 µM | [3] 19.3 µM | [18] 9.44 µM and 5.26 µM | [4] 26.6 µM and 11.8 µM
inactive: [5]

CCN(CC)CCOc1ccc(Cc2ccccc2)cc1
inactive: [1] | [2] | [4] | [5] | [6] | [19]

O=C1c2c(O)cc(O)cc2OC(c2ccc(O)c(O)c2)C1O (configuration not stated)
not listed: [3]
inactive: all other assays above

Cc1ccc(Nc2nccc(N(C)c3ccc4c(C)n(C)nc4c3)n2)cc1S(N)(=O)=O
inactive: [5] | [6] | [10] | [20] | [13] | [16]
active: [1] 12.3 µM and 15.3 µM | [2] 16.6 µM | [3] 5.5 µM | [4] 66.8 nM | [15] 18.5 µM

CCc1nc(N)nc(N)c1-c1ccc(Cl)cc1
active: [1] 8.71 µM and 10.9 µM | [18] 10.6 µM and 18.7 µM | [8] 329 nM | [20] 5.22 µM | [16] 9.27 µM
inactive: [2] | [5] | [6] | [19] | [13]

Cc1cccc(C#Cc2ccccc2)n1
inactive: [1] | [2] | [5]

COc1cc2c(N3CCN(C(=O)Nc4ccc(OC(C)C)cc4)CC3)ncnc2cc1OCCCN1CCCCC1
active: [1] 24.3 µM | [3] 27.3 µM and 19.5 µM | [18] 26.4 µM and 26.6 µM
inactive: [4] | [6]

CCCS(=O)c1ccc2nc(NC(=O)OC)[nH]c2c1 (configuration not stated)
active: [3] 27.3 µM | [4] 13.3 µM and 18.7 µM
inactive: [5]

Oc1ccc2ccccc2c1SSc1c(O)ccc2ccccc12
active: [5] 23.5 µM

COC1=C(OC)C(=O)C(CCCCCCCCCCO)=C(C)C1=O
inactive: [4] | [5] | [6] | [19]
